In PubChem BioAssay (EPA / NIEHS) one finds outcome and AC50 data, which are given here for 40 compounds.

SMILES strings stand for the structures. Active and inactive are the calls of the source. Rule for the calls: active = hit-call score of the fitted dose curve at least 0.9, where 1 is the maximum; inactive = score below 0.9.

Read-out in the test: Glutathione S-Transferase (GSTA2), GSTA2 (gene 2939)
Description: LTEA_HepaRG_GSTA2: Life Technologies and Expression Analysis (LTEA) Assay for Glutathione S-Transferase (GSTA2) using HepaRG (AID 2283497). The note with it: mRNA level, 48 h; actives raise or lower the signal. The protocol: LTEA_HepaRG is a cell based, multiplexed-readout assay that uses HepaRG, a human liver cell line, with measurements taken at 48 hours after chemical dosing on a 96-well plate.LTEA_HepaRG_GSTA2 is one of 102 assay component(s) measured in the LTEA HepaRG cell culture assay. It is a marker of Oxidative Stress.Data from the assay component LTEA_HepaRG_GSTA2 was analyzed into 1 endpoint. This assay endpoint, LTEA_HepaRG_GSTA2, was analyzed with bidirectional fitting relative to DMSO as the negative control and baseline of activity. Using a type of inducible reporter, measures of mRNA induction for gain or loss-of-signal activity can be used to understand regulation of transcription factor activity. To generalize the intended target to other relatable targets, this assay endpoint is annotated to the transferase intended target family, where the subfamily is alkyl and aryl transferase.
A total of 1060 chemcials from the ToxCast library were tested in eight-point concentration-response experiments. Cell culture and cytotoxicity assays were conducted at Thermo Fisher Scientific's Custom Services facility (Madison, WI). A single lot of human HepaRG cells (Thermo Fisher Scientific, Frederick, MD) was used for the cell culture experiments. 96-well format collagen type I coated plates of human HepaRG cells were prepared using established methods. Briefly, cryopreserved HepaRG cells were thawed, plated at a density of approximately 100,000 cells/well in HepaRG Thaw, Plate, and General Purpose media (HPRG770, Thermo Fisher Scientific), and incubated for 48 hours. 0.5% DMSO was selected as vehicle control to balance the requisite need of DMSO in HepaRG cultures to maintain differentiation (for example, baseline metabolism, proportions of hepatocytes vs. cholangiocytes), while enabling further hepatic receptor pathway activation (for example, PXR and CAR) in response to chemical exposure. 48 hours after plating, the culture medium was replaced with HepaRG Serum-Free Incudtion Media. Cells were exposed to each test chemical in duplicate and maintained in CO2 incubators for another 48 hours. Chemical plates were thawed to room temperature and 200x concentrations of treatment groups were prepared. 8-point conentration-reponse curves were made with the highest exposure at 100 uM, followed by half-log dilutions, all in 0.5% DMSO. Each test plate contained variouse controls, induction positive controls (1mM phenobarbital), cytotoxicity positive controls ([…] aflatoxin B1), vehicle controls (0.5% DMSO), and total lysis controls (0.5% DMSO). Cell morphology images were taken using an Essen IncuCyte FLR automated microscope, with six 96-well plates imaged in about 24 minutes. Images were captured and exported and JPEG files. Spent culture media was transfered to black-well plates for the LDH assay, and remaining media was sorted at -80 C for later use. Cells were treated with RLT buffer and frozen until shipped for gene expression analysis. Total RNA was isolated from the cell suspension in 75 uL of Buffer RLT (Qiagen, Germantown, MD 20874) by Quintiles/Expression Analysis (Durham, NC) using a custom isolation procedure. Total RNA from each plate well was transferred to a preamplification plate. Fluidigm's 96.96 Dynamic ArrayTM (Fluidigm, Amsterdam, the Netherlands) technology was used for gene expression analyses by quantitative reverse transcription polymerase chain reaction (qRT-PCR, performed by Quintiles/Expression Analysis, Durham, NC)89. Standard TaqManTM Assays (Applied Biosystems/ThermoFisher Scientific, Foster City, CA) were used to assess the expression of 93 genes selected based on their selectivity and sensitivity to important hepatic receptors known to be modulated by environmental chemicals; importance in human hepatocyte functionality; and hepatotoxicity. […]
`Nc1ccc(Cl)cc1`: the result was inactive. As for `c1ccc2c(c1)Nc1ccccc1S2`, the call was inactive. In the case of `CCOP(=S)(Oc1ccc([N+](=O)[O-])cc1)c1ccccc1` (stereo not given), the call was inactive. The same measure, in the same setting: as for `OCC1CO1` (stereo not given), the entry is “inactive”; as for `CCC(C)(C)c1ccc(O)cc1`, “inactive”; as for `Nc1cc2c3c(c1)C(c1ccccc1)=N[C@@H](NC(=O)c1cccnc1)C(=O)N3CC2`, “inactive”. As for `CCOc1ccc(C(C)(C)COCc2cccc(Oc3ccccc3)c2)cc1`, the outcome was inactive. Take `CC(Cc1ccc(OCC(=O)O)cc1)NCC(O)c1csc(C(F)(F)F)n1` (stereo not given): the outcome was inactive. The same measure, in the same setting: as for `O=C(O)C1C(C(=O)O)C2(Cl)C(Cl)=C(Cl)C1(Cl)C2(Cl)Cl` (stereo not given), the entry is “inactive”; as for `Cc1cccc(N)c1`, “inactive”. Consider `[N-]=[N+]=[N-]`, for which the AC50 is 79.3 µM (active).

Regarding `CCOP(=S)(OCC)SCSCC`, the outcome was inactive. Turning to `CC(Cl)(Cl)C(=O)O`, the call was inactive. As to `CCCN(CCC)c1c([N+](=O)[O-])cc(C(C)C)cc1[N+](=O)[O-]`, the result was inactive.

As for `CC(C)(C)OOC(C)(C)C`, the compound was called inactive. For `CCCCCCCc1ccc(O)cc1`, the compound was called inactive. In the case of `ClC1=C(Cl)C2(Cl)C3C(Cl)C(Cl)CC3C1(Cl)C2(Cl)Cl` (stereo not given), the result was inactive.

Turning to `CSC(C)(C)C=NO`, the outcome was inactive. Same read-out and setting: the value for `CCNc1nc(Cl)nc(NC(C)(C)C)n1` was “inactive”; that for `CCCCN(CCCC)N=O` was “inactive”. On the same count and under the same terms, as for `c1cc2c3c(cccc3c1)CC2`, the entry is “inactive”; as for `CN(C)C(=O)Cl`, “inactive”; as for `O=P1(N(CCCl)CCCl)NCCCO1` (stereo not given), “inactive”. Same read-out and setting: the value for `ClC(Cl)(Cl)c1ccccc1` was “inactive”; that for `c1ccc(OP(Oc2ccccc2)Oc2ccccc2)cc1` was “inactive”; that for `Nc1ccc2ccccc2c1` was “inactive”. Regarding `Cc1ccc(O)cc1C`, the outcome was inactive.

Consider `CCC1(c2ccccc2)C(=O)N=C(O)NC1=O` (stereo not given), for which the outcome was inactive. For `Cc1ccc(N)cc1N`, the compound was called inactive. Still for that read-out and setting: as for `O=P(Oc1ccccc1)(Oc1ccccc1)Oc1ccccc1`, the entry is “inactive”; as for `CCCCN(CCCC)SN(C)C(=O)Oc1cccc2c1OC(C)(C)C2`, “inactive”; as for `CC(C)(C)c1ccc(O)cc1`, “inactive”. Same read-out and setting: the value for `c1nc[nH]n1` was “inactive”; that for `Cc1ccc([N+](=O)[O-])cc1C` was “inactive”. As to `CCOS(=O)(=O)OCC`, the compound was called inactive.

Take `CCCCc1ccccc1`: the call was inactive. The same measure, in the same setting: as for `COCCOCCO`, the entry is “inactive”; as for `O=[N+]([O-])c1ccccc1`, “inactive”; as for `CCOC(=O)c1ccccc1C(=O)OCC`, “inactive”. On the same count and under the same terms, as for `O=[N+]([O-])c1ccc(Cl)c(Cl)c1`, the entry is “inactive”.

As usually defined, the AC50 is the concentration giving half of the maximal activity seen.
